The record followed here is a collection of fitness landscapes (doi:10.1126/science.1257360).

Over roughly 140,000 sequences, “enrichment ratio after two sorts for PhoP signalling” has its median near 0; the highest 2% begin near 11. The entries come from a sample that favours the highest values as a whole. Where only a bound is given, the exact number is not on record here.

Sequences and labels used below:
B1: PhoQ; a variant is named by its letters at X, in order, P23837 (parent)
chain: MKKLLRLFFPLSLRVRFLLATAAVVLVLSLAYGMVALIGYSVSFDKTTFRLLRGESNLFYTLAKWENNKLHVELPENIDKQSPTMTLIYDENGQLLWAQRDVPWLMKMIQPDWLKSNGFHEIEADVNDTSLLLSGDHSIQQQLQEVREDDDDAEMTHSVAVNVYPATSRMPKLTIVVVDTIPVELKSSYMVWSWFIYVLSANLLLVIPLLWVAAWWSLRPIEALAKEVRELEEHNRELLNPATTRELTSLVRNLNRLLKSERERYDKYRTTLTDLTHSLKTPLXXLQXXLRSLRSEKMSVSDAEPVMLEQISRISQQIGYYLHRASMRGGTLLSRELHPVAPLLDNLTSALNKVYQRKGVNISLDISPEISFVGEQNDFVEVMGNVLDNACKYCLEFVEISARQTDEHLYIVVEDDGPGIPLSKREVIFDRGQRVDTLRPGQGVGLAVAREITEQYEGKIVAGESMLGGARMEVIFGRQHSAPKDE

In the assay the parent is B1. Briefly: enrichment ratio after two sorts for PhoP signalling (ratio (wild type AVST 3.29)); higher = more functional. As to conditions: with PhoP (E. coli).
Take TQMQ: the enrichment ratio amounted to 24.2. On to TQMI, for which the enrichment ratio worked out at 6.9. For TQVQ the value was 13.8; for IQVQ, at most 0.25; for TQSG, 22.2. To IQMQ belongs at most 0.25. To WQVQ belongs at most 0.25; to KSQG, at most 0.25. On to LAQG, for which the enrichment ratio was at most 0.25.

Turning to NVSG, the enrichment ratio was at most 0.25. To PVSG belongs at most 0.25; to GHDF, at most 0.25; to PFFG, at most 0.25. For QSAN the value was at most 0.25.

With HQRF, the enrichment ratio is at most 0.25. For YLKI the value was at most 0.25. For YYVE the value was at most 0.25; for YDMW, at most 0.25; for QNMD, at most 0.25. Consider NQMA, for which the enrichment ratio was at most 0.25. For the variant KQAG, the enrichment ratio was at most 0.25. To TQMG belongs 32.5; to TQQR, at most 0.25; to WQAG, at most 0.25. To TQMA belongs 12.7; to TQMV, 7.29; to SQMA, 8.75.

Regarding TQAG, the enrichment ratio was 28.2.

Take EPSH: the enrichment ratio is at most 0.25. To CFVH belongs at most 0.25. Take RDRE: the enrichment ratio was at most 0.25. For NQHC the value was at most 0.25; for RVAA, at most 0.25; for LDQA, at most 0.25. As to KQLN, the enrichment ratio is at most 0.25. In the case of DWTN, the enrichment ratio is at most 0.25. TQLN: the enrichment ratio came to 13.2. Turning to NVTN, the enrichment ratio was at most 0.25. For EQLN the value was at most 0.25; for NQFN, at most 0.25.

Consider TQEN, for which the enrichment ratio is at most 0.25. For TQTN the value was 15.4; for TQFN, 14.2. As to FQFN, the enrichment ratio was at most 0.25.

As for TQQN, the enrichment ratio came out at 14.8.

On to TQWN, for which the enrichment ratio was 10.1. For VGED the value was at most 0.25; for FPIP, at most 0.25. To WVYL belongs at most 0.25; to IRTL, at most 0.25; to EQCN, at most 0.25. For NQCN the value was at most 0.25. In the case of TQCN, the enrichment ratio was 24.9. As for YYPA, the enrichment ratio is at most 0.25. To DFPF belongs at most 0.25; to NHMA, 16.2; to WIMA, at most 0.25.

For the variant THMA, the enrichment ratio worked out at 6.15. In the case of TTMA, the enrichment ratio came to 13.4. As to YTMA, the enrichment ratio was at most 0.25.

In the case of TTGA, the enrichment ratio came to 12.6. YTGA: the enrichment ratio was at most 0.25. Consider TGMA, for which the enrichment ratio stood at 26.1. To ITGA belongs at most 0.25. For RGMA the value was at most 0.25; for GGMA, at most 0.25. For NEMA the value was at most 0.25; for LFNF, at most 0.25.

On to DMIQ, for which the enrichment ratio was at most 0.25. With LEWL, the enrichment ratio is at most 0.25. To ADCH belongs 9.13. To GPHV belongs at most 0.25; to TGWN, at most 0.25; to PMPR, at most 0.25. For KQFD the value was at most 0.25; for WFVI, at most 0.25. For the variant RFQA, the enrichment ratio is at most 0.25. Turning to VHFG, the enrichment ratio is at most 0.25. On to EVCW, for which the enrichment ratio is at most 0.25. ATMA: the enrichment ratio was found to be 1.82. For AIMA, the enrichment ratio was found to be 12.1.

On to AHMA, for which the enrichment ratio was at most 0.25. For EPIW the value was at most 0.25. Take NQNT: the enrichment ratio is at most 0.25. For STVT the value was 0.835. For SSLA the value was 7.43; for SSLT, 12. For KSVT the value was at most 0.25; for SSAT, 8.03. With SSLS, the enrichment ratio amounted to 11.4. Consider SSNT, for which the enrichment ratio is at most 0.25. Turning to SSLK, the enrichment ratio worked out at 5.98. To SSVT belongs 14.6; to HWNL, at most 0.25; to QGSH, 9.79. Turning to TMLT, the enrichment ratio turned out to be 1.84. To HPCD belongs at most 0.25. With SSRS, the enrichment ratio is at most 0.25. In the case of HMWA, the enrichment ratio was at most 0.25. For the variant LPNW, the enrichment ratio was 0.366.

For the variant QQHW, the enrichment ratio is at most 0.25. To THTR belongs at most 0.25. For AKLH the value was 14.6; for AHLH, at most 0.25. Regarding WQLH, the enrichment ratio was at most 0.25.

For HKLH, the enrichment ratio is at most 0.25.

For the variant TKLH, the enrichment ratio came out at 11.9. For CQLH the value was 27.9; for KKLH, at most 0.25.

Consider RQLH, for which the enrichment ratio was at most 0.25. For AQLH the value was 13.8; for MKLH, at most 0.25; for TPLH, at most 0.25.

Turning to HQLH, the enrichment ratio is at most 0.25. On to PTHK, for which the enrichment ratio is at most 0.25.

On to EMCT, for which the enrichment ratio was at most 0.25. Consider CHLM, for which the enrichment ratio is at most 0.25.

Turning to QVLK, the enrichment ratio was at most 0.25. For NHYM the value was at most 0.25; for SLCY, 2.99; for SMGQ, 11.7. To MMCY belongs at most 0.25; to SMCK, 9.85; to KYAQ, at most 0.25. For SMCY the value was 11.6; for SMCS, 10.4; for SMGG, 1.44. On to SMCI, for which the enrichment ratio was 14.3. Take SMAQ: the enrichment ratio stood at 15.5. In the case of SMHP, the enrichment ratio was at most 0.25. Regarding KMAQ, the enrichment ratio was at most 0.25. To GSEH belongs at most 0.25. For IYMF, the enrichment ratio was at most 0.25. Take IKKL: the enrichment ratio is at most 0.25.

With TQFP, the enrichment ratio is at most 0.25. Turning to KGRD, the enrichment ratio was at most 0.25.

On to LVLT, for which the enrichment ratio was at most 0.25. To VGSS belongs at most 0.25; to WDDM, at most 0.25. To GMHA belongs at most 0.25. For SMMD the value was at most 0.25; for SMGL, 5.54. For the variant SMME, the enrichment ratio was found to be 14.6. To SMCL belongs 16.6; to SMMY, 2.28. As for SMPM, the enrichment ratio was at most 0.25. For SMPL the value was at most 0.25; for SMTM, 14.9. Take SMSH: the enrichment ratio turned out to be 9.89. To SMSA belongs 14.6; to SMSQ, 11.1; to SMWM, at most 0.25. To LSHR belongs at most 0.25.
